Results on one sequence are retold here after article PMC7862700, “An all-to-all approach to the identification of sequence-specific readers for epigenetic DNA modifications on cytosine”.

What all share (assay): DAPPL (digital affinity profiling via proximity ligation, sequencing); 10 mM Tris-HCl pH 7.5, 50 mM NaCl, 1 mM DTT, 4% glycerol, room temperature, 30 min; GST-TFs on glutathione beads, 16-mer random dsDNA library, 0.1% formaldehyde crosslink after washing; high values mean tight binding
For assay [1], the target named is T1, FEV (Homo sapiens, UniProt Q99581 1-238).
T1 sequence: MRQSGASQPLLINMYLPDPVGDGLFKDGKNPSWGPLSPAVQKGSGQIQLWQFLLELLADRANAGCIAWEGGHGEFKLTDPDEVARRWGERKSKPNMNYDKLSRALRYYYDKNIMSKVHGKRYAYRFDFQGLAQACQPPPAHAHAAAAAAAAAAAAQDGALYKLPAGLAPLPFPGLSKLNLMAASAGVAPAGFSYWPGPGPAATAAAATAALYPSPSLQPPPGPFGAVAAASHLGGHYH
The following applies: protein: recombinant; tags: N-terminal GST; dsDNA, one strand shown. The method in brief: (§1)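 A tag-only sample was pooled with DNA-barcoded human transcription factors that had been expressed in yeast as GST fusions and captured on glutathione beads. The pools were incubated for 30 min at room temperature with 200 nmole of a random double-stranded 16-mer DNA library in Tris/NaCl/DTT/glycerol buffer, then washed, crosslinked with 0.1% formaldehyde, proximity-ligated (BsaI/T4 ligase, 1 h, 37 °C), PCR-amplified and sequenced on an Illumina NextSeq500. Binding signal is each hexamer's read frequency for a factor divided by its frequency for the tag-only sample.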

The target in assay [2] is ETV5 (Homo sapiens, UniProt P41161 1-510). The following applies: protein: recombinant; tags: N-terminal GST; dsDNA, one strand shown. The method in brief:
as §1

The target of assay [3] is HSF1 (Homo sapiens, UniProt Q00613 1-529). The note with it: protein: recombinant; tags: N-terminal GST; chain copies: 3; dsDNA, one strand shown. A digest of the protocol:
as §1

Assay [4] addresses T2, SPIC (Homo sapiens, UniProt Q8N5J4 1-248).
T2 sequence: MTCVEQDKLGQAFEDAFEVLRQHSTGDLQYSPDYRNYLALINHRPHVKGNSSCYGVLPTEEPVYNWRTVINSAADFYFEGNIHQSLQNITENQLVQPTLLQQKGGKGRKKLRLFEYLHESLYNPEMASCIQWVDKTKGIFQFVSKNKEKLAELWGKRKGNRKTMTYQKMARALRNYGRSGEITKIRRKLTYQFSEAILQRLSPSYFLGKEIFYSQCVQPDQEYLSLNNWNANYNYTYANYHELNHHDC
The note with it: protein: recombinant; tags: N-terminal GST; dsDNA, one strand shown. A digest of the protocol:
as §1

The target of assay [5] is ELF4 (Homo sapiens, UniProt Q99607 1-663). The following applies: protein: recombinant; tags: N-terminal GST; dsDNA, one strand shown. The method in brief:
as §1

Assay [6] deals with T3, ELK4 (Homo sapiens, UniProt P28324-2 1-405).
T3 sequence: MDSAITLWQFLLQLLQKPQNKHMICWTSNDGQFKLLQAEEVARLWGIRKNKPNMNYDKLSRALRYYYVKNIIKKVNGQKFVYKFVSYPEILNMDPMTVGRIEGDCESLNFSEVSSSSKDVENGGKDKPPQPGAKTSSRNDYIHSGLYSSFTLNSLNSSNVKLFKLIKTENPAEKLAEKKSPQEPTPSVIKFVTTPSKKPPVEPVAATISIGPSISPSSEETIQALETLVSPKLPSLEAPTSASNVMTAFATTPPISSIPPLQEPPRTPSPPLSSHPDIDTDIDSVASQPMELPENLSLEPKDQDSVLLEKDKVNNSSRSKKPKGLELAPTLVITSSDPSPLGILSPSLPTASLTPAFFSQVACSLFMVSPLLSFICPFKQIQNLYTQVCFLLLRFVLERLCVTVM
The note with it: protein: recombinant; tags: N-terminal GST; dsDNA, one strand shown. The method in brief: as §1

Assay [7] has as its target T4, ETV2 (Homo sapiens, UniProt O00321 1-342).
T4 sequence: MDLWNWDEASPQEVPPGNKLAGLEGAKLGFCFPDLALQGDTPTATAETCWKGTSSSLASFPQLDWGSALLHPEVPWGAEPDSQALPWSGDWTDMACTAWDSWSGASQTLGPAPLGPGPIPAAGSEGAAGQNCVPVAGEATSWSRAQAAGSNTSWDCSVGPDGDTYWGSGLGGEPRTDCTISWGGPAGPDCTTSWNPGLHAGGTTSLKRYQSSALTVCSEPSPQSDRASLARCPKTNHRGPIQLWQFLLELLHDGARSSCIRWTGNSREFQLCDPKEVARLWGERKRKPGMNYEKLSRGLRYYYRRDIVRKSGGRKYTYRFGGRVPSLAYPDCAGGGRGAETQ
The note with it: protein: recombinant; tags: N-terminal GST; dsDNA, one strand shown. The method in brief:
as §1

Assay [8] has as its target T5, ELF3 (Homo sapiens, UniProt P78545 1-371).
T5 sequence: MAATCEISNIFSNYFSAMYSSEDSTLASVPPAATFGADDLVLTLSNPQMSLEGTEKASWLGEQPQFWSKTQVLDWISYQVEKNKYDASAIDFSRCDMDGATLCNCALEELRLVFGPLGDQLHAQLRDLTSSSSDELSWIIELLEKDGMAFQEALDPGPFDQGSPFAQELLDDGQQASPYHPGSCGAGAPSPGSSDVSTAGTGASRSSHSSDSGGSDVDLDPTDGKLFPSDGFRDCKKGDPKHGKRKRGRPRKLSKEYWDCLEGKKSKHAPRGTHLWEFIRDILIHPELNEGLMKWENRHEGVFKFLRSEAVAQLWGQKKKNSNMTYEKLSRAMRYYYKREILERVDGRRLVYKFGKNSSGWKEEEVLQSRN
The following applies: protein: recombinant; tags: N-terminal GST; dsDNA, one strand shown. The method in brief:
as §1

The target in assay [9] is CRX (Homo sapiens, UniProt O43186 1-299). The note with it: protein: recombinant; tags: N-terminal GST; dsDNA, one strand shown. The method in brief: as §1
Chain of CRX (O43186 whole entry): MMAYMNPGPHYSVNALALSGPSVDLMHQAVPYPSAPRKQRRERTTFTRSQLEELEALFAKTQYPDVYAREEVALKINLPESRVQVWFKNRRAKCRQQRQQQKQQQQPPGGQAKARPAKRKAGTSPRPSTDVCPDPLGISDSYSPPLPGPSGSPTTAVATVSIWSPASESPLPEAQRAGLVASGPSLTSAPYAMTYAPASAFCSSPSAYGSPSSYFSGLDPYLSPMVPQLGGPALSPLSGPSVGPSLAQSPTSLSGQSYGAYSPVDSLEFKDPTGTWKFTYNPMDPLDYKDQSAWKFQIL
The target of assay [10] is ETV1 (Homo sapiens, UniProt P50549 1-477). The following applies: protein: recombinant; tags: N-terminal GST; dsDNA, one strand shown. A digest of the protocol:
as §1

The target of assay [11] is T6, ERF (Homo sapiens, UniProt P50548 1-548).
T6 sequence: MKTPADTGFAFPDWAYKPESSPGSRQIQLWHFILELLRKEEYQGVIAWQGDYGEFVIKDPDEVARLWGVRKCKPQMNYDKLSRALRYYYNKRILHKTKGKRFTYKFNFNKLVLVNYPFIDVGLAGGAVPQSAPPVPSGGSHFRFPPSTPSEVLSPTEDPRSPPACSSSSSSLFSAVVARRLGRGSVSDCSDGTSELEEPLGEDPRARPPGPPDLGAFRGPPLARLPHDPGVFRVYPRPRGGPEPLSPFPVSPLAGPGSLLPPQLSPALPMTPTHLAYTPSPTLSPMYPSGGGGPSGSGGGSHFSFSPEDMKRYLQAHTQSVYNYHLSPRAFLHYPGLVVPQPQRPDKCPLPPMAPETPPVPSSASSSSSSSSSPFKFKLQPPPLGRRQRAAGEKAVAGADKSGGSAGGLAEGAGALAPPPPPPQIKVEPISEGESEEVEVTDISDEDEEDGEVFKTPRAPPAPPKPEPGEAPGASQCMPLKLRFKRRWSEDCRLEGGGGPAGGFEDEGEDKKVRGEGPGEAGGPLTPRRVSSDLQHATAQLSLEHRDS
The following applies: protein: recombinant; tags: N-terminal GST; dsDNA, one strand shown. The method in brief: as §1

The target in assay [12] is T7, ETV3L (Homo sapiens, UniProt Q6ZN32 1-361).
T7 sequence: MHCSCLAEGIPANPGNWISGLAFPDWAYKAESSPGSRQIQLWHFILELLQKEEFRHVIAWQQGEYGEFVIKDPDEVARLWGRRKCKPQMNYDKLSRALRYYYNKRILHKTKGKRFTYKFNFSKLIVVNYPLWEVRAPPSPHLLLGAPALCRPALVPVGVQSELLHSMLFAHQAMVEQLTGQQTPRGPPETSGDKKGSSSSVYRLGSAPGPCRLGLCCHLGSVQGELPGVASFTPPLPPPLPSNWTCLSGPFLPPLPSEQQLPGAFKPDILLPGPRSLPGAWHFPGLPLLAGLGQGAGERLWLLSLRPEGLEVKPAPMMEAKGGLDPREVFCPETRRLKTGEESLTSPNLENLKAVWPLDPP
The following applies: protein: recombinant; tags: N-terminal GST; dsDNA, one strand shown. A digest of the protocol: as §1

The target in assay [13] is T8, ETS2 (Homo sapiens, UniProt P15036 1-469).
T8 sequence: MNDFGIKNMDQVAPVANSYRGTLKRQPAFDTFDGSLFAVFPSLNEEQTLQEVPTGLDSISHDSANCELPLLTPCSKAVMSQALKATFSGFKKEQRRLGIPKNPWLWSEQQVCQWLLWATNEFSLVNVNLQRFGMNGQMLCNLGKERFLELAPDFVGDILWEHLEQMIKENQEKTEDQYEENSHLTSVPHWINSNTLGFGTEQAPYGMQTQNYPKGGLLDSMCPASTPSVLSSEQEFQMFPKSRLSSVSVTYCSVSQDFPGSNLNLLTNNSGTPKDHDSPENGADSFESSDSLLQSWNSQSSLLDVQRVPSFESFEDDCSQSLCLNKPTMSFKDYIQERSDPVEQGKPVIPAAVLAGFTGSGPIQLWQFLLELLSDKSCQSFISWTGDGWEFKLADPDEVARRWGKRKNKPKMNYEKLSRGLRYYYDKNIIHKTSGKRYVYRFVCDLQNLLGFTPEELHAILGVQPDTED
The note with it: protein: recombinant; tags: N-terminal GST; dsDNA, one strand shown. The method in brief: as §1

Assay [14] deals with T9, SPDEF (Homo sapiens, UniProt O95238 1-335).
T9 sequence: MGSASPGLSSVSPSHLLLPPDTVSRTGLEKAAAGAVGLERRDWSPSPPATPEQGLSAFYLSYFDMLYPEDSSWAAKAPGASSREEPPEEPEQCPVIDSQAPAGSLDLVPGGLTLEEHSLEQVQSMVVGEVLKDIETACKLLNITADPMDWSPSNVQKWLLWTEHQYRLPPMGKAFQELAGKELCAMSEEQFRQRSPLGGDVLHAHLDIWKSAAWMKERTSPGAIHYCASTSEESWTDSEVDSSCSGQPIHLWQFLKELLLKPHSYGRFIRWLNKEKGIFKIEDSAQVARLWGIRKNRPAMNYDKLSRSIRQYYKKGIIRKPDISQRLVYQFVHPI
The note with it: protein: recombinant; tags: N-terminal GST; dsDNA, one strand shown. A digest of the protocol: as §1

Assay [15] concerns the target T10, ETV7 (Homo sapiens, UniProt Q9Y603 1-341).
T10 sequence: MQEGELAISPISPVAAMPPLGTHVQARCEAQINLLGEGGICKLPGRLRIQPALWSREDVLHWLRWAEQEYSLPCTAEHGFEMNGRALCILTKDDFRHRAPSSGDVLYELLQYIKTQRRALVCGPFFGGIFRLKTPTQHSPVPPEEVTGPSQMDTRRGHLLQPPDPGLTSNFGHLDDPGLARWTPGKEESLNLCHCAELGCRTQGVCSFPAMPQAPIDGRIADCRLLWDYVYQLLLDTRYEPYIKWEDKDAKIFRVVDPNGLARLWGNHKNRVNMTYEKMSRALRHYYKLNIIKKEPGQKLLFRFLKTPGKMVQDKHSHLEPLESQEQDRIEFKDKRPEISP
The following applies: protein: recombinant; tags: N-terminal GST; dsDNA, one strand shown. The method in brief: as §1

Assay [16] has as its target T11, ELF5 (Homo sapiens, UniProt Q9UKW6-2 1-255).
T11 sequence: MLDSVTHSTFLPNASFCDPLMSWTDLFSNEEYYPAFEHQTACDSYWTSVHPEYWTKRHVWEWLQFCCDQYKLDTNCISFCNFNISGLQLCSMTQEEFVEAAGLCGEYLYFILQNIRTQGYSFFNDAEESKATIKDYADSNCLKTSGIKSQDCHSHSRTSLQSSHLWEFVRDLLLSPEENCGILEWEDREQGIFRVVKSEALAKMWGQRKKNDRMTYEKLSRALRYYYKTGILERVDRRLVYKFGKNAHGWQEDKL
The following applies: protein: recombinant; tags: N-terminal GST; dsDNA, one strand shown. The method in brief:
as §1

Assay [17] has as its target T12, ETV3 (Homo sapiens, UniProt P41162-2 1-143).
T12 sequence: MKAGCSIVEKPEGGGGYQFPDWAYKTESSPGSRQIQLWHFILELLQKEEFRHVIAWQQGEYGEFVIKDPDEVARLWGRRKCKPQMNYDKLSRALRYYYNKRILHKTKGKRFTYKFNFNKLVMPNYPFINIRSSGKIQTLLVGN
The following applies: protein: recombinant; tags: N-terminal GST; dsDNA, one strand shown. A digest of the protocol: as §1

The target in assay [18] is ETV6 (Homo sapiens, UniProt P41212 1-452). The following applies: protein: recombinant; tags: N-terminal GST; dsDNA, one strand shown. The method in brief:
as §1

Chain of ETV6 (P41212 whole entry): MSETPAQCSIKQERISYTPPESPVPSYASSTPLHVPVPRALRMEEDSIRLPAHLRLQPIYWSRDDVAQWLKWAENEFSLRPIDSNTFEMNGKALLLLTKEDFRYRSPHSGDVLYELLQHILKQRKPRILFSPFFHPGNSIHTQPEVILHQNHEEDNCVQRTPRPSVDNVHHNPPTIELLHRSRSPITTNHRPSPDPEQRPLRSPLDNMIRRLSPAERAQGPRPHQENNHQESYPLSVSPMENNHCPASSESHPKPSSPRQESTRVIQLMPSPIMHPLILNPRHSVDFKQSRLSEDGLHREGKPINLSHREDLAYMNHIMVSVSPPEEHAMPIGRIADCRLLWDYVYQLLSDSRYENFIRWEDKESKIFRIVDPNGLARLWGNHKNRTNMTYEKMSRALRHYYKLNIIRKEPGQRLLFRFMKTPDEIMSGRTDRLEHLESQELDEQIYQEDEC
Chain of ETV1 (P50549 whole entry): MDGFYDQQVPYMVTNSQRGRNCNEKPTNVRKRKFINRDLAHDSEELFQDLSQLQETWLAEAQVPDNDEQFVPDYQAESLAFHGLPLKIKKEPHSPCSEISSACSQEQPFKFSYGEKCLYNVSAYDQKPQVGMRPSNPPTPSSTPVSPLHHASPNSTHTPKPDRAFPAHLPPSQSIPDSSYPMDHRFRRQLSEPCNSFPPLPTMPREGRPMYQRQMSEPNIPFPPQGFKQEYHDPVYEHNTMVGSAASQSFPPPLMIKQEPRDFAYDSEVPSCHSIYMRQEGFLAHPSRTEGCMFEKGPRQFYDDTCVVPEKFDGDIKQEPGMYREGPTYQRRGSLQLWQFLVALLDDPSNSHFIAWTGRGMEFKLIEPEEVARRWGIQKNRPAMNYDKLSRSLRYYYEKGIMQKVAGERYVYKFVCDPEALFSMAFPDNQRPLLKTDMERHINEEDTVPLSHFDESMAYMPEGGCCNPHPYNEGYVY
Chain of HSF1 (Q00613 whole entry): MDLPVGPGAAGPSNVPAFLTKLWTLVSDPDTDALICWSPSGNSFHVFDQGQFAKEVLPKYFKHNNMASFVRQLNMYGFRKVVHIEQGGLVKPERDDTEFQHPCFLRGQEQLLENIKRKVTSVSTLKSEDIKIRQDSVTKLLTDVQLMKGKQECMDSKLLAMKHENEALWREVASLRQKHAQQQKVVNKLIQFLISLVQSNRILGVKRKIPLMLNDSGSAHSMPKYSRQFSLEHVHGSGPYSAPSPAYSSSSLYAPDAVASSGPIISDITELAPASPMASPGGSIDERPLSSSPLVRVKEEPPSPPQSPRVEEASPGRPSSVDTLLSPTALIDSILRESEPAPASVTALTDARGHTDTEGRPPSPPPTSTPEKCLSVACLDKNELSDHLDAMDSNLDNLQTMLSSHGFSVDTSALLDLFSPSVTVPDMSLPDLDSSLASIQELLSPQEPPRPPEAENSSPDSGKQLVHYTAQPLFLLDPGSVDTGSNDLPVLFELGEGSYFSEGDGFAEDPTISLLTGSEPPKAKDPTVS
Chain of ELF4 (Q99607 whole entry): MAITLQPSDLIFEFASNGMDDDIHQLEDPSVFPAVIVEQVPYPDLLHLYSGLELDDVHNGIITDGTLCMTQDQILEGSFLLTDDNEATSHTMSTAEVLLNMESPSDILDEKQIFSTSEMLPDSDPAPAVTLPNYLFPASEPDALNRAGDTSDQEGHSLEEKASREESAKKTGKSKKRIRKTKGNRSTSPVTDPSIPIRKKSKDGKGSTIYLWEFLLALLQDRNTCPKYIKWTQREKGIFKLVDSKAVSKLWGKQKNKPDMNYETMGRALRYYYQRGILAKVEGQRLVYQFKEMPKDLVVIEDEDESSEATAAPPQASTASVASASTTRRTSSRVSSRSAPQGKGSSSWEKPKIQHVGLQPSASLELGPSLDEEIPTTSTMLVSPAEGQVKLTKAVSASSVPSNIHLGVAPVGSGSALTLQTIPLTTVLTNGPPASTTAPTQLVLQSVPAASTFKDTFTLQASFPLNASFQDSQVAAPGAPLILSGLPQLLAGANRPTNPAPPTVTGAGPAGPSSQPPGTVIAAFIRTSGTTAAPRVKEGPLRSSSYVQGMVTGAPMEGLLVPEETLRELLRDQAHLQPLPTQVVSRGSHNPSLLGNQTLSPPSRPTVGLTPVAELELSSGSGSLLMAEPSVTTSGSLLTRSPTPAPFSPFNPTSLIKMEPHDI
Chain of ETV5 (P41161 whole entry): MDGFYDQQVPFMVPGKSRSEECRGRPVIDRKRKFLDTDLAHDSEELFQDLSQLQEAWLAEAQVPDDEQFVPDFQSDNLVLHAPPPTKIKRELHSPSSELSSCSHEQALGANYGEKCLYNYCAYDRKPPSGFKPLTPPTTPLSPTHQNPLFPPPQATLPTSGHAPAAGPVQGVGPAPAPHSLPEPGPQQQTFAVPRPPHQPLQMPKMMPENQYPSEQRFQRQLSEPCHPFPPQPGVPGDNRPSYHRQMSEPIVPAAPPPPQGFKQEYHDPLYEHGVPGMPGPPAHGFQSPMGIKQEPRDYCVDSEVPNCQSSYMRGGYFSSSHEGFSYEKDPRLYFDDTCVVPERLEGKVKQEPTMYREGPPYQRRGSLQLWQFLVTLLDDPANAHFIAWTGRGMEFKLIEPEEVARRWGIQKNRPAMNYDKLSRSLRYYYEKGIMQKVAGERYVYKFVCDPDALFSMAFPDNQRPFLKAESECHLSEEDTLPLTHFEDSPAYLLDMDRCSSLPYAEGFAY

As for ATTTGC, the binding signal in assay [1] is 1.29 fold enrichment (6-mer frequency, TF over GST control); in [2] it was 1.4 fold enrichment (6-mer frequency, TF over GST control); in [3], 1.47 fold enrichment (6-mer frequency, TF over GST control); in [4], 1.29 fold enrichment (6-mer frequency, TF over GST control); in assay [5], 1.23 fold enrichment (6-mer frequency, TF over GST control); in assay [6], 1.3 fold enrichment (6-mer frequency, TF over GST control). Further, the binding signal in assay [7] is 1.23 fold enrichment (6-mer frequency, TF over GST control); in assay [8], 1.33 fold enrichment (6-mer frequency, TF over GST control); in [9] it was 1.5 fold enrichment (6-mer frequency, TF over GST control); in [10] it was 1.38 fold enrichment (6-mer frequency, TF over GST control); in assay [11] it was 1.32 fold enrichment (6-mer frequency, TF over GST control); in assay [12] it was 1.26 fold enrichment (6-mer frequency, TF over GST control). For the same sequence, the binding signal in [13] is 1.28 fold enrichment (6-mer frequency, TF over GST control); in assay [14], 1.27 fold enrichment (6-mer frequency, TF over GST control); in [15] it was 1.43 fold enrichment (6-mer frequency, TF over GST control); in [16], 1.25 fold enrichment (6-mer frequency, TF over GST control); in assay [17], 1.37 fold enrichment (6-mer frequency, TF over GST control); in assay [18] it was 1.27 fold enrichment (6-mer frequency, TF over GST control).
